# Measured values as given in PubChem BioAssay (NCATS).
# Several values for one entry are separate records, joined by “and”; a condition that tells them apart may be missing. Identical values can stand only once. Inconclusive results are not listed. Activity calls are given as the source filed them. Unless noted, calls come from the whole dose curve; as a rule, active = well fitted curve in the direction sought with a large enough effect; inconclusive = small, poorly fitted or top-dose-only effect, or another doubt; inactive = no such curve, though single readings can be large; an effect the other way counts as inactive or inconclusive.
# Tests used:
# [1] = Primary qHTS for inhibitors of nuclear receptor binding SET domain protein 2 (NSD2) in an isogenic RCH-ACV NSD2 p.E1099K mutant (9B) (AID 1645876); note: nearly all actives have a fitted effect of over 70% in size; note: potency is the fitted concentration of half-maximal effect
# [2] = Primary qHTS for inhibitors of nuclear receptor binding SET domain protein 2 (NSD2) in an RCH-ACV wild type WT cells (2C) (AID 1645877); note: nearly all actives have a fitted effect of over 70% in size; note: potency is the fitted concentration of half-maximal effect
# [3] = molecular target: Glutathione peroxidase 1 (Homo sapiens) (UniProt P07203); experiment: Primary qHTS Assay for Inhibitors of Recombinant Selenoprotein Glutathione Peroxidase 1 (GPX1) (AID 1845191); note: nearly all actives have a fitted effect of over 65% in size; note: potency is the fitted concentration of half-maximal effect
# In short: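 10 nM GPX1 + cpd, 30 min RT; start w/ 1 mM GSH, 0.5 mM cumene hydroperoxide, 0.5 mM NADPH, 100 nM GR, 0.01% BSA; buffer 50 mM Tris-HCl pH 7.5, 2 mM EDTA, 150 mM NaCl; Fl 340/450, 0 & 15 min.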
# [4] = molecular target: Phospholipid hydroperoxide glutathione peroxidase GPX4 (Homo sapiens) (UniProt P36969); experiment: Primary qHTS Assay for Inhibitors of Recombinant Selenoprotein Glutathione Peroxidase 4 (GPX4) (AID 1845192); note: nearly all actives have a fitted effect of over 65% in size; note: potency is the fitted concentration of half-maximal effect; for activity change, negative = inhibition: % is set by controls: 0 for no effect and ±100 for the full control effect
# In short: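 NADPH consumption, followed by fluorescence at 340/450 nm between 0 and 15 min, reports GPX4 activity via coupled glutathione reductase (100 nM). Enzyme 200 nM was pre-exposed to compound 30 min; 0.5 mM cumene hydroperoxide and 1 mM GSH served as substrates.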
# [5] = qHTS drug screen for cell cycle checkpoint inhibitors in PARPi-resistant BRCA-mutant ovarian cancer cell lines. (AID 1963452; calls by dose curve); settings: PEO1/OlaR viability, CellTiter-Glo luminescence, 96 h, stronger effect = lower value
# In short: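 PEO1, PEO4 and PEO1/OlaR ovarian cancer cells, 600 per well, exposed 96 h at 37C to a dilution series. Viability read by CellTiter-Glo luminescence, normalized to DMSO and empty wells; activity summarized as Z-AUC.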
# [6] = NCATS anti-infectives library activity on HEK293 viability as a counter-qHTS vs the C. elegans viability qHTS (AID 1745854);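 note: HEK293 cells exposed to compounds for 24 hr before the viability read; % is set by controls: 0 for no effect and ±100 for the full control effect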
# In short: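 Cytotoxicity in human HEK293 cells is measured by ATP-dependent CellTiter-Glo luminescence following a 24 hr incubation with titrated library compounds at 37C. Top final concentration is 41.7 uM.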
# [7] = NCATS anti-infectives library activity on the primary C. elegans qHTS viability assay (AID 1745855; calls by dose curve; note: potency is the fitted concentration of half-maximal effect)
# In short: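 Viability is taken from GFP fluorescence of PE254-GFP-FLuc C. elegans imaged by laser cytometry over 7 days. Ten L1 worms per well grow at 21 °C on TOP10 E. coli capsules with titrated compound; levamisole marks toxicity.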
# [8] = molecular target: Catechol O-methyltransferase (Homo sapiens) (UniProt P21964); experiment: Confirmatory Screen for Target Class Profiling of Small Molecule Inhibitors of Methyltransferases (AID 1745852; calls by dose curve; note: potency is the fitted concentration of half-maximal effect; for activity change, negative = inhibition: % is set by controls: 0 for no effect and ±100 for the full control effect); settings: MTase-Glo luminescence, SAH detection, recombinant enzyme; measured here: COMT max response; stronger effect = lower value
# [9] = molecular target: Guanidinoacetate N-methyltransferase (Homo sapiens) (UniProt Q14353); experiment: as above; settings: MTase-Glo luminescence, SAH detection, recombinant enzyme; activity change, negative = inhibition: at 57.3 µM (top of the series) unless noted
# [10] = molecular target: Nicotinamide N-methyltransferase (Homo sapiens) (UniProt P40261); experiment: as above; settings: MTase-Glo luminescence, SAH detection, recombinant enzyme; measured here: NNMT max response; stronger effect = lower value
# [11] = molecular target: Phenylethanolamine N-methyltransferase (Homo sapiens) (UniProt P11086); experiment: as above; settings: MTase-Glo luminescence, SAH detection, recombinant enzyme; measured here: PNMT max response; stronger effect = lower value
# [12] = measured here: PEO1 parental Z-AUC
# Sequence of Phospholipid hydroperoxide glutathione peroxidase GPX4 (Homo sapiens) (P36969 whole entry, looked up): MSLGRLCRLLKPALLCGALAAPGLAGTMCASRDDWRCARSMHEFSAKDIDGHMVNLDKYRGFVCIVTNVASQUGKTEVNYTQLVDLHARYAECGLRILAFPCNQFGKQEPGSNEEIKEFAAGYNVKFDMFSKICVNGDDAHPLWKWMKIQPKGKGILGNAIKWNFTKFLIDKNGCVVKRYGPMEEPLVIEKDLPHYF
# Sequence of Glutathione peroxidase 1 (Homo sapiens) (P07203 whole entry, looked up): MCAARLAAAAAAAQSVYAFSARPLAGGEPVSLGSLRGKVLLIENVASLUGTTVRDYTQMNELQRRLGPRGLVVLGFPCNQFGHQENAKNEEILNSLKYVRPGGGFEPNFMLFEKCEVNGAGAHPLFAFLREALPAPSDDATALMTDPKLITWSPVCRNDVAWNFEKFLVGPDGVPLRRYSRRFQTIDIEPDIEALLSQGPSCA
# Sequence of Phenylethanolamine N-methyltransferase (Homo sapiens) (P11086 whole entry, looked up): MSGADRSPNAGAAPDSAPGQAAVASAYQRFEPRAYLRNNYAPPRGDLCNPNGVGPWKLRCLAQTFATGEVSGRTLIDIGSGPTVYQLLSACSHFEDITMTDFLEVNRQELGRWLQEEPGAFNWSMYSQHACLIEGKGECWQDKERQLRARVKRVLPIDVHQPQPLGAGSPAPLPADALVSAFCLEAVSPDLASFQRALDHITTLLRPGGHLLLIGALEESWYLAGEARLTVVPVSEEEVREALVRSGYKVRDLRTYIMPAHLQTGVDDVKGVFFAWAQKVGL
# Sequence of Catechol O-methyltransferase (Homo sapiens) (P21964 whole entry, looked up): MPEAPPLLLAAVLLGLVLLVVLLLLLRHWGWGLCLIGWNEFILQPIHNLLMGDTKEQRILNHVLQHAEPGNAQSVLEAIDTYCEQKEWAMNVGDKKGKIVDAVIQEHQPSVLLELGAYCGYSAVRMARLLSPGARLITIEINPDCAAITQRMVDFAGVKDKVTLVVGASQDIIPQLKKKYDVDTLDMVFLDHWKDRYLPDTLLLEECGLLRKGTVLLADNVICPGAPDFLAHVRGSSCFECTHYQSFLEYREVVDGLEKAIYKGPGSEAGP
# Sequence of Nicotinamide N-methyltransferase (Homo sapiens) (P40261 whole entry, looked up): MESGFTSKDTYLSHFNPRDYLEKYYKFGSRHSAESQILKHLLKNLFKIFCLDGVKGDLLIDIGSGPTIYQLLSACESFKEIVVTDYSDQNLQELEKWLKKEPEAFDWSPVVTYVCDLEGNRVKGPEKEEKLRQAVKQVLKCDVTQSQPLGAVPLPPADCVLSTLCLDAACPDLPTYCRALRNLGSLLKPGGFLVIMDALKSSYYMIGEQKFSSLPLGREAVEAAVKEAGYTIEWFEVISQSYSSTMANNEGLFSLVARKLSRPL
smiles,measurement,setting,value
Oc1cccc(Nc2ncnc3sc4c(c23)CCCC4)c1,Potency,[1],9.2 µM (active)
same,Potency,[2],8.2 µM (active)
same,Potency,[3],inactive
N#Cc1c(N)nc(N)nc1N[C@H](c1nc2c(F)ccc(Cl)c2c(=O)n1-c1cccnc1)C1CC1,Potency,[1],0.417 µM (active)
same,Potency,[2],0.417 µM (active)
same,Potency,[3],inactive
same,Potency,[4],inactive
C[C@]1(C(=O)N(CCCC(=O)O)Cc2cccc(Cl)c2)CCN1C(=O)c1csc2ccccc12,Potency,[1],inactive
same,Potency,[2],inactive
same,Potency,[3],inactive
same,Potency,[4],inactive
same,Z-AUC,[5],0.897 (inactive)
same,Z-AUC,[5]; [12],0.571
same,Z-AUC,[5]; measured here: PEO4 Z-AUC,0.835
COc1ccc(-c2ccc3c(N4CCOC[C@@H]4C)nc(N4CCOC[C@@H]4C)nc3n2)cc1CO,Potency,[1],0.059 µM (active)
same,Potency,[2],0.0934 µM (active)
same,Potency,[3],18.3 µM (active)
same,Potency,[4],16.1 µM (active)
same,Z-AUC,[5],1.14 (inactive)
same,Z-AUC,[5]; [12],0.497
same,Z-AUC,[5]; measured here: PEO4 Z-AUC,0.69
[2H]C([2H])([2H])C(O)([C@@H](C)/C=C/[C@@H](C)[C@H]1CC[C@H]2/C(=C/C=C3C[C@@H](O)C[C@H](O)C3)CCC[C@]12C)C([2H])([2H])[2H],Potency,[1],inactive
same,Potency,[2],inactive
same,Potency,[3],inactive
same,Potency,[4],inactive
same,Z-AUC,[5],1.18 (inactive)
same,Z-AUC,[5]; [12],0.263
same,Z-AUC,[5]; measured here: PEO4 Z-AUC,0.327
C[C@]12CCCN1CC1=NNC(=O)c3cc(F)cc4[nH]c2c1c34,Potency,[1],10.5 µM (active)
same,Potency,[2],3.72 µM (active)
same,outcome,[6],inactive
same,Potency,[7],inactive
same,Potency,[3],inactive
same,Potency,[4],inactive
same,Z-AUC,[5],-0.827 (inactive)
same,Z-AUC,[5]; [12],-0.713
same,Z-AUC,[5]; measured here: PEO4 Z-AUC,0.783
CC[C@H](Nc1ncnc2nc[nH]c12)c1oc2ccccc2c(=O)c1-c1cccc(F)c1,Potency,[1],1.32 µM (active)
same,Potency,[2],1.48 µM (active)
same,Potency,[3],inactive
same,Potency,[4],inactive
same,Z-AUC,[5],0.58 (inactive)
same,Z-AUC,[5]; [12],0.184
same,Z-AUC,[5]; measured here: PEO4 Z-AUC,0.542
Cc1ccc(-n2nc(C(C)(C)C)cc2NC(=O)NCc2cc(F)ccc2Oc2ccc3c(cnn3CCO)c2)cc1,Potency,[1],16.6 µM (active)
same,Potency,[2],14.8 µM (active)
same,Potency,[3],inactive
same,Potency,[4],inactive
same,Z-AUC,[5],1.04 (inactive)
same,Z-AUC,[5]; [12],0.682
same,Z-AUC,[5]; measured here: PEO4 Z-AUC,0.464
Nc1n[nH]c(N)c1N=Nc1ccc(O)cc1,Potency,[1],13 µM (active)
same,Potency,[2],14.6 µM (active)
same,Potency,[3],inactive
Cc1cc(Nc2ncnc3ccc(NC4=NC(C)(C)CO4)cc23)ccc1Oc1ccn2ncnc2c1,Potency,[1],18.6 µM (active)
same,Potency,[2],16.6 µM (active)
same,Potency,[3],inactive
same,Potency,[4],inactive
O=C(NO)c1cnc(NC2(c3ccccc3)CC2)nc1,Potency,[1],7.42 µM (active)
same,Potency,[2],7.42 µM (active)
same,outcome,[6],inactive
same,Potency,[3],inactive
same,Potency,[4],inactive
Oc1cccc(Nc2ccnc3[nH]c4ccccc4c23)c1,Potency,[1],4.11 µM (active)
same,Potency,[2],4.11 µM (active)
same,activity,[8],-17.6%
same,Potency,[9],48.2 µM (active)
same,activity,[10],-74.1%
same,activity,[11],-25.8%
COc1cc2c(NC3CCN(C)CC3)nc(N3CCCN(C)CC3)nc2cc1OCCCN(C)C,Potency,[1],inactive
same,Potency,[2],inactive
same,activity,[8],3.04%
same,"activity change, negative = inhibition",[9],3.96%
same,activity,[10],-9.37%
same,activity,[11],-4.66%
same,Potency,[3],inactive
same,Potency,[4],18 µM (active)
same,Z-AUC,[5],-0.893 (inactive)
same,Z-AUC,[5]; [12],-0.915
same,Z-AUC,[5]; measured here: PEO4 Z-AUC,-1.6
C/C=C/C[C@@H](C)C(=O)[C@H]1C(=O)N[C@@H](C(C)C)C(=O)N(C)CC(=O)N(C)[C@@H](CC(C)C)C(=O)N[C@@H](C(C)C)C(=O)N(C)[C@@H](CC(C)C)C(=O)N[C@@H](C)C(=O)N[C@H](C)C(=O)N(C)[C@@H](CC(C)C)C(=O)N(C)[C@@H](CC(C)C)C(=O)N(C)[C@@H](C(C)C)C(=O)N1C,Potency,[1],inactive
same,Potency,[2],inactive
same,Potency,[3],inactive
same,Potency,[4],inactive
same,Z-AUC,[5],-0.152 (inactive)
same,Z-AUC,[5]; [12],-0.111
same,Z-AUC,[5]; measured here: PEO4 Z-AUC,0.176
O=C1Nc2ccccc2/C1=C/c1cc(O)ccc1O,Potency,[1],16.4 µM (active)
same,Potency,[2],18.4 µM (active)
same,activity,[8],-4.65%
same,"activity change, negative = inhibition",[9],-0.984%
same,activity,[10],-18.3%
same,activity,[11],-2.66%
same,Potency,[3],inactive
CC1=C2C[C@H]3[C@@H](CC[C@@H]4C[C@H](NS(C)(=O)=O)CC[C@@]43C)[C@@H]2CC[C@@]2(C1)O[C@@H]1C[C@H](C)CN[C@H]1[C@H]2C,Potency,[1],13.2 µM (active)
same,Potency,[2],13.2 µM (active)
same,Potency,[3],inactive
same,Potency,[4],inactive
same,Z-AUC,[5],0.848 (inactive)
same,Z-AUC,[5]; [12],0.333
same,Z-AUC,[5]; measured here: PEO4 Z-AUC,-0.208
C[C@H](NC(=O)c1c(N)nn2cccnc12)c1cc2cccc(C#Cc3cnn(C)c3)c2c(=O)n1-c1ccccc1,Potency,[1],1.62 µM (active)
same,Potency,[2],3.62 µM (active)
same,Potency,[3],inactive
same,Potency,[4],inactive
same,Z-AUC,[5],-0.378 (inactive)
same,Z-AUC,[5]; [12],0.564
same,Z-AUC,[5]; measured here: PEO4 Z-AUC,0.799
CC(=O)O/N=C1/C(c2c(O)[nH]c3cc(Br)ccc23)=Nc2ccccc21,Potency,[1],1.84 µM (active) and 2.09 µM (active)
same,Potency,[2],2.06 µM (active) and 2.09 µM (active)
same,outcome,[6],inactive
same,Potency,[7],20.5 µM (active)
same,Potency,[4],inactive
CCN1/C(=C/C(C)=O)Sc2ccc(OC(C)=O)cc21,Potency,[1],16.4 µM (active)
same,Potency,[2],20.6 µM (active)
same,Potency,[3],inactive
